Among all 5,500 compounds or so, about 2,000 (36%) were called active. Another 18% or so got no clear call; they are omitted. Cut-off read from the data, not from the text of the source: active = normalized growth mostly below about 0.91 (no sharp cut-off); inconclusive = no clear call, values can overlap the other calls; inactive = mostly above about 0.92. This is one part of the list.
Experiment: chemical genetic growth profiling, strain panel (AID 1159580);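 note: tested at 20 µM; growth read once vehicle control cultures reached saturation at 30 °C; 1 = growth at the plate median or of vehicle wells; lower values mean less growth of the strain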
Conditions: S. cerevisiae deletion strains, growth OD

Measured: normalized growth

NC(=O)c1ccccc1N1CCCCC1
inactive: locus YAL013W, strain DEP1, stronger effect = lower value 1.01 | locus YBR229C, strain ROT2, stronger effect = lower value 0.986 | locus YDL101C, strain DUN1, stronger effect = lower value 0.949 | locus YDR150W, strain NUM1, stronger effect = lower value 0.912 | locus YEL061C, strain CIN8, stronger effect = lower value 1.02 | locus YGR078C, strain PAC10, stronger effect = lower value 0.997 | locus YHR030C, strain SLT2, stronger effect = lower value 0.986 | locus YHR087W, strain rtc3, stronger effect = lower value 1.05 | locus YJL187C, strain SWE1, stronger effect = lower value 1.02 | locus YJR043C, strain POL32, stronger effect = lower value 0.99 | locus YJR075W, strain HOC1, stronger effect = lower value 0.965 | locus YKL190W, strain CNB1, stronger effect = lower value 1.01 | locus YLR039C, strain RIC1, stronger effect = lower value 1.02 | locus YLR058C, strain SHM2 (second series), stronger effect = lower value 1.02 | locus YLR085C, strain ARP6, stronger effect = lower value 1.06 | locus YLR262C, strain YPT6, stronger effect = lower value 1.02 | locus YML094W, strain GIM5, stronger effect = lower value 1.02 | locus YMR219W, strain ESC1, stronger effect = lower value 0.997 | locus YMR263W, strain SAP30, stronger effect = lower value 0.941 | locus YNL128W, strain TEP1, stronger effect = lower value 0.996 | locus YNL153C, strain GIM3, stronger effect = lower value 0.993 | locus YNL298W, strain CLA4 (second series), stronger effect = lower value 0.991 | locus YNL322C, strain KRE1, stronger effect = lower value 0.994 | locus YNR030W, strain Alg12, stronger effect = lower value 1 | locus YOL006C, strain TOP1, stronger effect = lower value 0.991 | locus YPL055C, strain LGE1, stronger effect = lower value 0.998 | locus YPL241C, strain CIN2, stronger effect = lower value 0.994 | locus YPR135W, strain CTF4, stronger effect = lower value 0.907

Source: PubChem BioAssay AID1159580 (chemical genetic matrix, 2015)
